Eight compounds from PubChem BioAssay (Tox21) can be followed below.

Experiment [1] is described as follows: qHTS assay to identify small molecule agonists of the vitamin D receptor (VDR) signaling pathway - cell viability counter screen (AID 743224). Further: nearly all actives have a fitted effect of over 50% in size. Further: potency means the concentration at half of the fitted maximal effect. Put shortly: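 Here cell health was gauged by luminescent ATP detection (CellTiter-Glo, 30 min RT) in VDR-bla cells that had been incubated with test compounds for 16 h at 37C and 5% CO2.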
(In general: In qHTS, concentration-response curves come from the screen itself.)

A short description of experiment [2]: qHTS assay to identify small molecule antagonists of the vitamin D receptor (VDR) signaling pathway - cell viability counter screen (AID 743225). Further: nearly all actives have a fitted effect of over 50% in size. Further: potency means the concentration at half of the fitted maximal effect. Put shortly: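 Cells (VDR-UAS-bla HEK 293T) are plated, rested 4 h at 37C, dosed with compound and 3 nM final 1-alpha,25-dihydroxy vitamin D3, and incubated 16 h. Viability is taken from CellTiter-Glo luminescence in the reporter wells.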

Experiment [3] can be described thus: qHTS assay to identify small molecule agonists of the NFkB signaling pathway - cell viability counter screen (AID 1159515; calls by dose curve; further: nearly all actives have a fitted effect of over 55% in size). Put shortly: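 5 hr compound treatment of NFkB-bla ME-180 cells (2,000/well, seeded overnight beforehand), followed by reporter substrate for 1.5 hr. CellTiter-Glo added afterward; luminescence after 30 min RT.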
A short description of experiment [4]: qHTS assay to identify small molecule agonists of the endoplasmic reticulum stress response signaling pathway - cell viability counter screen (AID 1159517; calls by dose curve;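 further: HeLa cells carrying an ER stress response element beta-lactamase reporter; nearly all actives have a fitted effect of over 50% in size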). Put shortly: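 CellTiter-Glo was added to wells already read for beta-lactamase FRET, and luminescence was recorded 30 min later. Cells: ESRE-bla HeLa, 1,500 per well, compound exposure 5 hr at 37 C.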
A short description of experiment [5]: qHTS assay to identify small molecule antagonists of the retinoid-related orphan receptor gamma (ROR-gamma) signaling pathway - cell viability counter screen (AID 1159520). Further: nearly all actives have a fitted effect of over 50% in size. Put shortly:
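Tet-on ROR gamma CHO cells (1,000/well) were plated 4 hr, given compounds in DMSO for 2 hr at 37 C, then induced with 1 uM final doxycycline for 16 hr. Viability was read as ATP by CellTiter-Glo luminescence after 30 min.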

In experiment [6] the target is Nuclear receptor ROR-gamma (Homo sapiens) (UniProt P51449). The experiment in a line: qHTS assay to identify small molecule antagonists of the retinoid-related orphan receptor gamma (ROR-gamma) signaling pathway (AID 1159521; further: nearly all actives have a fitted effect of over 50% in size; further: potency means the concentration at half of the fitted maximal effect). Put shortly: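 RORγ antagonism is scored from reduced reporter luminescence in Tet-on CHO cells. Induction used 1 uM final doxycycline hyclate for 16 h at 37 C, following a 2 h compound exposure.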

Experiment [7] is described as follows: qHTS assay to identify small molecule agonists of the AP-1 signaling pathway - cell viability counter screen (AID 1159525; calls by dose curve; further: nearly all actives have a fitted effect of over 55% in size). The gist of the method: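 ME-180 AP-1-bla, 2500 cells/well, Opti-MEM + 0.5% dialyzed FBS; overnight 37 °C; cpd 15-pt titration, 5 h 37 °C; CellTiter-Glo 30 min RT; luminescence read; normalised to TOAB and DMSO controls.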
Experiment [8] in a line: qHTS assay to identify small molecule agonists of the AP-1 signaling pathway (AID 1159526; calls by dose curve).
Experiment [9] can be described thus: qHTS assay to identify small molecule agonists of the RXR signaling pathway - cell viability counter screen (AID 1159529). Further: nearly all actives have a fitted effect of over 50% in size. Put shortly: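 Cell viability is measured by CellTiter-Glo luminescence, 30 min at room temperature, in wells already read for beta-lactamase. Engineered HEK 293T cells (RXR-alpha-UAS-bla) are dosed 16 hr at 37 C. Tetraoctyl ammonium bromide serves as positive control.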

The nature of experiment [10]: qHTS assay to identify small molecule antagonists of the retinoid acid receptor (RAR) signaling pathway - cell viability counter screen (AID 1159551). Further: nearly all actives have a fitted effect of over 35% in size. Put shortly:
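Seed C3RL4 cells; next day add compound, then retinol to 1 uM final; incubate 6 h at 37 C; add CellTiter-Glo; read luminescence after 30 min at RT.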

Experiment [11] in a line: qHTS assay to identify small molecule antagonists of the retinoic acid receptor (RAR) signaling pathway (AID 1159552; further: nearly all actives have a fitted effect of over 50% in size). The gist of the method:
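Quantitative HTS in C3RL4 RARE-luciferase reporter cells. Compounds were added with 1 uM (final) retinol; luminescence was read after 6 hr.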

A short description of experiment [12]: qHTS assay to identify small molecule agonists of the retinoic acid receptor (RAR) signaling pathway (AID 1159553). To be noted: C3RL4 RARE luciferase reporter, agonist, 6 h; activation: at 73.3 µM (top of the series) unless noted. Put shortly:
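Activation of retinol signaling was monitored via a RARE luciferase reporter in C3RL4 cells. After 6 hr compound treatment at 37 C, detection reagent was added for 30 min at room temperature before luminescence reading.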

A short description of experiment [13]: qHTS assay to identify small molecule antagonists of the estrogen related receptor (ERR) signaling pathway - cell viability counter screen (AID 1224818).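 Further: viability measured after 17.5 h of compound exposure.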 Put shortly:
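In the same ERR cell assay, compound-treated wells (17.5 h, 37 C) were multiplexed with a fluorogenic viability reagent, CellTiter-Fluor, read after 30 min to flag cytotoxic substances.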

Experiment [14] in a line: qHTS assay to identify small molecule antagonists of the estrogen related receptor (ERR) signaling pathway (AID 1224819). Put shortly:
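qHTS in ERR cells, 2,000/well, 1536 format. Cpd (DMSO) added after 6 h settle, 18 h 37 C. One-Glo luminescence, 30 min RT.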

The nature of experiment [15]: qHTS assay to identify small molecule agonists of the estrogen related receptor (ERR) signaling pathway (AID 1224820). The gist of the method:
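Cells: ERR line from NTP, 2,000/well. Pre-incubation 6 h, 37 C/5% CO2. Compound (DMSO) pin transfer, 18 h 37 C. One-Glo, 30 min RT, luminescence.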

For experiment [16], the system named is estrogen-related receptor alpha (ERRalpha) with PGC-1alpha coactivator, human. Description: qHTS assay to identify small molecule antagonists of the estrogen related receptor signaling pathway with the pleiotropic PPARgamma coactivator (PGC) (AID 1224821; calls by dose curve). The gist of the method: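 Luminescent read-out (One-Glo, 30 min at room temperature) following 18 h treatment of PGC/ERR cells at 37 C with compounds delivered in DMSO. Cells had settled 6 h at 37 C/5% CO2 before dosing.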

The nature of experiment [17]: qHTS assay to identify small molecule antagonists of the estrogen related receptor signaling pathway with the pleiotropic PPARgamma coactivator (PGC) cell viability counter screen (AID 1224822). The gist of the method:
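Compounds in DMSO, with positive and negative controls, were applied to PGC/ERR cells (2,000/well) and left 17.5 h at 37 C before CellTiter-Fluor detection.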

The nature of experiment [18]: qHTS assay to identify small molecule agonists of the estrogen related receptor signaling pathway with the pleiotropic PPARgamma coactivator (PGC) (AID 1224823). The gist of the method:
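Steps: plate PGC/ERR cells at 2,000 cells/well; incubate 6 h, 37 C/5% CO2; pin-transfer compounds (DMSO); incubate 18 h, 37 C; add One-Glo; 30 min RT; read luminescence.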

The target in experiment [19] is Retinoic acid receptor RXR-alpha (Homo sapiens) (UniProt P19793). The experiment in a line: qHTS assay to identify small molecule agonists of the RXR signaling pathway (AID 1159527; calls by dose curve; further: nearly all actives have a fitted effect of over 35% in size). The gist of the method: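 qHTS of the Tox21 10K library in GeneBLAzer RXR-alpha HEK 293T cells carrying a beta-lactamase reporter […]; 16 hr treatment, 9-cis retinoic acid as agonist control, FRET read-out.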

Inconclusive results are not listed. Active and inactive are the calls of the source. Unless noted, the call rests on the fitted dose curve; in most records, active means well fitted curve in the direction sought with a large enough effect in the repeat runs; inconclusive means weak or mixed curves; inactive means no such curve, though single readings can be large; an effect the other way counts as inactive or inconclusive.

Sequence of Retinoic acid receptor RXR-alpha (Homo sapiens) (P19793 whole entry, looked up): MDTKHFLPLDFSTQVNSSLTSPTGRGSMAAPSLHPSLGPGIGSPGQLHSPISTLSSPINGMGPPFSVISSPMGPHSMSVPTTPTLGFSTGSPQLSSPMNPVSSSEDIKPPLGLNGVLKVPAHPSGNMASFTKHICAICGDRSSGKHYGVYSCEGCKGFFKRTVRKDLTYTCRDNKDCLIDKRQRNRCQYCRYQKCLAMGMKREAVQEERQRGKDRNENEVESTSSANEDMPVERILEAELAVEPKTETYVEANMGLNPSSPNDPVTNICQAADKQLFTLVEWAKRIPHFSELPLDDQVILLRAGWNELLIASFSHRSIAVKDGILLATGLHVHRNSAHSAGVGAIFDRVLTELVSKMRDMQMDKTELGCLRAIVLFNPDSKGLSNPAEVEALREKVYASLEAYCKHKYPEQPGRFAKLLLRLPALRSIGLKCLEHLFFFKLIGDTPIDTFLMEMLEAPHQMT

Regarding `Cc1cc(C)c(/C=C2\C(=O)Nc3ccccc32)[nH]1`, the Potency entry in [1], in experiment [2], in experiment [3], in experiment [4], in [5] and in experiment [6] was “inactive” in each case. The Potency result in [7], in experiment [8], in experiment [9], in experiment [10], in [11] and in [12] was “inactive” in each case. Besides, the Potency entry in [14], in experiment [16] and in experiment [17] was “inactive” each time. In addition, the compound was called inactive in [13], in [15] and in experiment [18].

With `O=C1NC(=O)[C@@H]2CC=CC[C@H]12`, the Potency entry in experiment [1], in [3], in experiment [4], in [5], in [7] and in experiment [8] was “inactive” each time. In addition, the Potency entry in [10], in [11] and in experiment [12] was “inactive” throughout. The Potency in experiment [6] was 54.5 µM (active).

As for `Fc1ccc(C(c2ccc(F)cc2)N2CCNCC2)cc1`, the values for the Potency in experiment [1] and in [2] were 26.6 µM (active) and 16.9 µM (active), respectively. Further, the Potency result in [3], in [4], in experiment [5], in experiment [6], in experiment [7] and in experiment [8] was “inactive” throughout. The Potency entry in [19] and in experiment [10] was “inactive” throughout.

As to `OC1CCC(C2CCCCC2)CC1` (centres undefined), the Potency result in experiment [1], in experiment [3], in experiment [4], in experiment [5], in [6] and in experiment [7] was “inactive” in each case. The Potency result in experiment [8], in experiment [19], in experiment [10] and in experiment [12] was “inactive” each time.

Turning to `O=C(O)Cc1ccc2c(c1)C(=O)c1ccccc1CO2`, the Potency entry in experiment [1], in experiment [2], in experiment [3], in experiment [4], in experiment [5] and in experiment [6] was “inactive” each time. Further, the Potency entry in experiment [7], in [8], in [9] and in experiment [10] was “inactive” in each case.

In the case of `COc1cc(C)ccc1O`, the Potency result in experiment [1], in experiment [2], in experiment [3], in [4], in experiment [5] and in [6] was “inactive” each time. Also, the Potency entry in experiment [7], in experiment [8], in [19], in [10] and in [12] was “inactive” in each case.

As to `CCn1c2ccccc2c2cc([N+](=O)[O-])ccc21`, the Potency entry in experiment [1], in experiment [3], in experiment [4], in [5], in [6] and in experiment [7] was “inactive” each time. Further, the Potency entry in experiment [8], in experiment [9], in [10], in [11] and in experiment [12] was “inactive” throughout.

Take `Cc1nc(-c2ccc(Cl)cc2)oc1COC(C)(C)C(=O)O`: the Potency result in experiment [1], in experiment [3], in experiment [4], in experiment [5], in [6] and in [7] was “inactive” each time. For the same compound, the Potency result in experiment [8], in experiment [19] and in [10] was “inactive” throughout.
